Results on 40 compounds are retold here after PubChem BioAssay (Tox21).

Inconclusive results are not listed. Entries that show only a call come without a potency. Active and inactive are the calls of the source. The call rests on the fitted dose curve.
Potency means the concentration at half of the fitted maximal effect.

Chain of D(2) dopamine receptor (Homo sapiens) (P14416 whole entry, looked up): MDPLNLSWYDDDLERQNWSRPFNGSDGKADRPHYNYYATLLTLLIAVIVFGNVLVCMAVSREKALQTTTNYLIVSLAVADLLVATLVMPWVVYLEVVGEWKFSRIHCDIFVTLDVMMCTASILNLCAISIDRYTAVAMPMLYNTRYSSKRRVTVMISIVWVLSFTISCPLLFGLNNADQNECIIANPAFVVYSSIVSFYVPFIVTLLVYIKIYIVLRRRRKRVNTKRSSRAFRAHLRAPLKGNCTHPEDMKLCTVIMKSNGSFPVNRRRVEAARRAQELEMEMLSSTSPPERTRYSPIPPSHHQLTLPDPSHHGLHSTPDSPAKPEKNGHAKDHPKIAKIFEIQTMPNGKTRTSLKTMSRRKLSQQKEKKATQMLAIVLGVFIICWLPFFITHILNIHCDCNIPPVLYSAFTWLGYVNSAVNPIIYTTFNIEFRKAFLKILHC

The assay addresses D(2) dopamine receptor (Homo sapiens) (UniProt P14416). As to the kind of experiment: Dopamine D2 receptor (DRD2) small molecule agonists, cell-based qHTS assay (AID 1963594). Further: nearly all actives have a fitted effect of over 35% in size. As to conditions: HEK293-DRD2 cAMP HTRF, agonist mode, 30 min; series mostly up to 92.4 µM. From the text: National Center for Advancing Translational Sciences [NCATS]
Division of Preclinical Innovation [DPI]
U.S. Environmental Protection Agency [EPA]
National Institutes of Environmental Health Sciences [NIEHS]
National Toxicology Program [NTP]
U.S. Food and Drug Administration [FDA]
DRD2 is the D2 subtype of the dopamine receptor, which is coupled to Gi subtype of G protein-coupled receptor. This G protein-coupled receptor inhibits adenylyl cyclase activity. The DRD2-HEK293 cell line stably expressing D2 dopamine receptor can be used for screening agonists and antagonists of interactions between D2 and its ligands. The Hek293-DRD2 cAMP assay is based on HTRF technology. It measures changes of cAMP accumulation in response to Gi coupled GPCR activation or inhibition.
Tox21 Assay Protocol Summary:
DRD2-Hek293 cells were dispensed at 600 cells/3uL/well in 1536-well white plates using a Multidrop Dispenser. After the assay plates were incubated at a 37 C/5% CO2 incubator for 24 h, 1 uL of Ro20-1724 at final concentration of 0.1 mM was transferred to the assay plate by a Flying Reagent Dispenser. Following Ro20-1724 addition, 23 nL of compound dissolved in DMSO, positive controls or DMSO only was added to the assay plates via Wako pintool station. The assay plates were incubated at room temperature for 10 min. Next, 1 uL of NKH477 at 200nM was added into the plates. After the assay plates were incubated at room temperature for an additional 30 min, 2.5 ul/well of cAMP-d2 and 2.5 ul/well of anti-cAMP-cryptate were added respectively into the assay plates using a Flying Reagent Dispenser. The plates were incubated at room temperature for 1 h. The fluorescence intensity in the plates was measured at 340 nm excitation and 665 & 620 nm emission by an Envision plate reader.
For orientation: In qHTS, concentration-response curves come from the screen itself.
Consider `C=C1CCC2CC1C2(C)C` (stereo not given), for which the Potency result was “inactive”. In the case of `NO`, the Potency entry was “inactive”. As for `Oc1c(Cl)cc(Cl)c2cccnc12`, the Potency entry is “inactive”. As for `Cc1c(-c2cccnc2)c2ccccc2n1CCCCC(=O)O`, the Potency result was “inactive”. On the same count and under the same terms, with `CCN(CC)C(=O)c1ccc(O)c(OC)c1` the entry was “inactive”; with `Nc1ccc2c3c(cccc13)-c1ccccc1-2`, “inactive”.

Turning to `ClC(Cl)Cl`, the Potency entry is “inactive”. For the compound `CCCCN(CCN(CCCC)C(=O)N1CCOCC1)C(=O)N1CCOCC1`, the Potency result is “inactive”.

On to `Cc1ccc(OC(=O)CC(C)C)cc1`, for which the Potency result was “inactive”.

In the case of `CCOCCn1c(N2CCCN(C)CC2)nc2ccccc21`, the Potency result was “inactive”. Still for that read-out and setting: the entry for `COP(=O)(OC)OC(c1ccc(Cl)cc1)P(=O)(OC)OC` (stereo not given) is “inactive”; for `CNC(C)=O` it is “inactive”; for `CCOc1ccc2nc(N)sc2c1` it is “inactive”. Same read-out and setting: with `C[C@@H](O)[C@H]1C(=O)N2C(C(=O)O)=C(S[C@@H]3CN[C@H](CNS(N)(=O)=O)C3)[C@H](C)[C@H]12` the entry was “inactive”; with `CC(=O)c1ccc2c(c1)N(CCCN(C)C)c1ccccc1S2`, “inactive”; with `CC(C)=CCCC(C)CCOC=O` (stereo not given), “inactive”. The same measure, in the same setting: the entry for `CCOc1ccc(OCC)c(Cl)c1` is “inactive”. With `CCCC/C=C/CCCCO`, the Potency entry is “inactive”. In the case of `Cc1cc2c(cc1C(F)(F)F)N(C(=O)Nc1ccc(Oc3cccnc3C)nc1)CC2`, the Potency result was “inactive”.

Turning to `O=CNc1ccccc1`, the Potency result is “inactive”. On the same count and under the same terms, the entry for `CCN1CCOCC1` is “inactive”. Take `O=C1CC[C@@H](C(=O)O)N1`: the Potency result is “inactive”. In the case of `[O-][N+](=Nc1ccccc1)c1ccccc1`, the Potency result was “inactive”. In the case of `O=C1c2ccccc2C(=O)N1SC1CCCCC1`, the Potency entry is “inactive”. Same read-out and setting: with `Nc1nnc(-c2ccc([N+](=O)[O-])o2)o1` the entry was “inactive”. With `CC(=O)SCc1ccco1`, the Potency result is “inactive”. As for `O=CC=C(c1ccccc1)c1ccccc1`, the Potency result is “inactive”. Turning to `O=C1OC2(c3ccccc31)c1ccc(O)c(Br)c1Oc1c2ccc(O)c1Br`, the Potency is 15.4 µM (active). Still for that read-out and setting: the entry for `CC1(CO)CN(c2ccccc2)NC1=O` (stereo not given) is “inactive”. The same measure, in the same setting: the entry for `CCCCC/C(=C\c1ccccc1)CO` is “inactive”; for `COc1ccc(/C=N/NC(=O)c2ccncc2)cc1OC` it is “inactive”; for `O=C(CCCN1CCN(c2ccc(F)cc2)CC1)NC1c2ccccc2CSc2ccccc21` (stereo not given) it is “inactive”.

On to `CCCCCCC#CC(=O)OC`, for which the Potency entry is “inactive”. As to `OC12N=C(c3ccccc3)SC1Cc1cc(Cl)ccc12` (stereo not given), the Potency entry is “inactive”. In the case of `CCN1C=CN(C)C1C` (stereo not given), the Potency result is “inactive”. Regarding `CC(C)COC(=O)C(C)C`, the Potency result was “inactive”. Take `CCCCCCCCCCCCCCCCCCCl`: the activation is 0.784% [at 8.39 µM] (inactive).

Turning to `O=c1[nH]nc(-c2ccc([N+](=O)[O-])o2)o1`, the Potency result was “inactive”. On the same count and under the same terms, with `CCC(C)(CCC(C)C)C(=O)[O-].CCC(C)(CCC(C)C)C(=O)[O-].[Zn+2]` (stereo not given) the entry was “inactive”; with `CCCC[N+](C)(CCCC)CCCC`, “inactive”.
